Results as given in PubChem BioAssay (NCI).
About 79,000 compounds went through this panel and 15% of them were active in at least one assay; those are over-represented in the sample as a whole. A number with no mark means an inactive call. Active and inactive are the calls of the source. Rule as the data show it: active = growth inhibition above about 70%; inactive = the rest. Where a SMILES comes first, the peptide text is derived from it. The star is where a group is joined. Cbz = O=C(OCc1ccccc1)*

Legend:
[1] = NCI Yeast Anticancer Drug Screen. Data for the rad50 strain (AID 155);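 also: 0% = growth of vehicle-only cultures of the same strain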; settings: S. cerevisiae rad50 strain growth inhibition, hits give high values
How it was run: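 Compounds were tested on a yeast strain with an engineered DNA damage repair alteration; the reported value is growth inhibition normalised to vehicle treatment.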

[2] = NCI Yeast Anticancer Drug Screen. Data for the mec2-1 strain (AID 157); settings: S. cerevisiae mec2-1 strain, hits give high values
How it was run: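 Strain: mec2-1 (DNA repair/cell cycle alteration). Compound exposure, then growth measured; inhibition expressed relative to vehicle.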

[3] = NCI Yeast Anticancer Drug Screen. Data for the sgs1 mgt1 strain (AID 161);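 also: 0% = growth of cultures given vehicle only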; settings: S. cerevisiae sgs1 mgt1 strain, hits give high values
How it was run: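 Test agents were incubated with a DNA-repair-mutant yeast strain. Growth was then read and compared against vehicle-treated controls.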

[4] = NCI Yeast Anticancer Drug Screen. Data for the cln2 rad14 strain (AID 165);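 also: 0% = growth equal to vehicle treated cultures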; settings: S. cerevisiae cln2 rad14 strain, hits give high values
How it was run: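 Compounds are applied to the cln2 rad14 yeast strain, and growth is then compared with that of vehicle-treated cultures to give inhibition.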

[5] = NCI Yeast Anticancer Drug Screen. Data for the bub3 strain (AID 167); settings: S. cerevisiae bub3 mutant strain, hits give high values
How it was run: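 Growth of a checkpoint-deficient yeast mutant is measured after compound exposure. Values represent inhibition relative to vehicle.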

[6] = NCI Yeast Anticancer Drug Screen. Data for the mlh1 rad18 strain (AID 175); settings: S. cerevisiae mlh1 rad18 strain growth inhibition, hits give high values
How it was run: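 Read-out is yeast growth inhibition, calculated against vehicle-only controls. The compound was applied to a strain engineered with DNA damage repair alterations.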

[7] = at 5.0 µM (retest, dose inferred, filed as 0.5)
[8] = at 50.0 µM (retest, dose inferred, filed as 5.0)

Structure (SMILES)	growth inhibition [1, 7]	growth inhibition [1, 8]	growth inhibition ([1]; at 50.0 µM)	growth inhibition [2, 7]	growth inhibition [2, 8]	growth inhibition ([2]; at 50.0 µM)	growth inhibition [3, 7]	growth inhibition [3, 8]	growth inhibition ([3]; at 50.0 µM)	growth inhibition [4, 7]	growth inhibition [4, 8]	growth inhibition ([4]; at 50.0 µM)	growth inhibition [5, 7]	growth inhibition [5, 8]	growth inhibition ([5]; at 50.0 µM)	growth inhibition [6, 7]	growth inhibition [6, 8]	growth inhibition ([6]; at 50.0 µM)
O=C(OCC1CCCO1)N(c1ccccc1)c1ccccc1 (configuration not stated)	12%	-5%	23.1%	15%	21%	24.3%	18%	20%	46.9%	30%	21%	-11.4%	0%	16%	2%	16%	40%	37.7%
CCOC(=O)Nc1ccc(SCC2COC(Cn3ccnc3)(c3ccc(Cl)cc3Cl)O2)cc1 (configuration not stated)	89% (active)	91% (active)	97% (active)	72% (active)	93% (active)	96.2% (active)	84% (active)	94% (active)	49.1%	60%	90% (active)	98% (active)	91% (active)	93% (active)	94.5% (active)	61%	90% (active)	95.2% (active)
CC(=O)c1sc2c(c1O)c(=O)n(-c1ccccc1)c(=S)n2-c1ccccc1	-4%	75% (active)	68.3%	19%	83% (active)	67.4%	10%	88% (active)	75.5% (active)	16%	95% (active)	80% (active)	25%	94% (active)	58.4%	-11%	87% (active)	29.9%
O=C(O)CCC12CCCCC1=NC1(CCCCC1)NC2=O (configuration not stated)	2%	6%	10.6%	-2%	-1%	44.6%	3%	4%	72.7% (active)	4%	3%	18.1%	1%	2%	67%	1%	7%	55.6%
CC(=O)[C@H]1CC[C@H]2[C@@H]3CC[C@H]4C[C@@H](N5CCOCC5)CC[C@]4(C)[C@H]3CC[C@]12C	54%	63%	73.3% (active)	61%	76% (active)	36.5%	70% (active)	87% (active)	83.5% (active)	52%	30%	87.5% (active)	49%	81% (active)	59.5%	76% (active)	69%	74.8% (active)
COc1ccc(CN2CCCN(Cc3ccc(OC)cc3OC)C2c2cc(Cl)cc(Cl)c2O)c(OC)c1	10%	52%	73.8% (active)	16%	93% (active)	33.3%	-10%	75% (active)	76.2% (active)	-2%	35%	30.9%	3%	79% (active)	3.9%	27%	94% (active)	61.4%
CCCN(CCC)c1ccc(Cc2ccc(N(CCC)CCC)cc2N)c(N)c1	-3%	96% (active)	97.8% (active)	-5%	98% (active)	98.3% (active)	-6%	99% (active)	44.5%	-1%	91% (active)	97% (active)	-1%	96% (active)	96.8% (active)	-5%	95% (active)	98.1% (active)
O=C(NC(Cc1ccc(O)cc1)C(=O)NC(Cc1ccccc1)C(=O)O)OCc1ccccc1 (stereo not drawn) (Cbz-Tyr-Phe-OH; configuration not given here)	-6%	-1%	-17.3%	29%	-1%	5.85%	-2%	0%	34.1%	1%	1%	-36.5%	-5%	-3%	-4.3%	-2%	-1%	-0.6%
O=C1CSC(=S)N1Cc1ccncc1	2%	38%	39.1%	-14%	37%	40.9%	-8%	25%	57.5%	24%	31%	18.6%	12%	29%	65.5%	-16%	71% (active)	39.3%
CCCCCCCCCCCCNC(=O)c1ccc[n+](Cc2ccc(Cl)c(Cl)c2)c1	99% (active)	98% (active)	99% (active)	100% (active)	99% (active)	99% (active)	99% (active)	98% (active)	98.8% (active)	99% (active)	99% (active)	98.2% (active)	98% (active)	98% (active)	97.8% (active)	99% (active)	99% (active)	98.7% (active)
CC(=O)c1c2c(cc3c1CC1(Cc4cc5c(cc4C1)C(=O)CCC5)C3)CCCC2 (configuration not stated)	34%	32%	-15.8%	23%	25%	-16%	22%	27%	8.95%	22%	30%	8.4%	32%	33%	6.25%	28%	29%	13.8%
CC(C)/C=C1\CCOC1=O	0%	9%	36.3%	-3%	1%	14.8%	1%	5%	39.8%	5%	3%	44.5%	-3%	4%	-0.55%	0%	6%	21.7%
Cc1cccc(NC(=S)N/N=C(/c2ccccc2)c2ccccn2)c1	-3%	94% (active)	56%	-1%	94% (active)	66.5%	-35%	93% (active)	73.2% (active)	-15%	92% (active)	74.7% (active)	-38%	93% (active)	77.4% (active)	-8%	93% (active)	76.8% (active)
COC(=O)c1cc2c(oc1=O)-c1ccccc1N(C=O)C2	-3%	-8%	0.3%	-9%	-11%	-8.75%	-13%	-11%	11.4%	-11%	-9%	-55.8%	-16%	-24%	-35.1%	0%	-21%	2.1%
O=S1(=O)c2ccccc2C(O)(c2ccccc2)c2cc3ccccc3n21 (configuration not stated)	9%	95% (active)	95.8% (active)	9%	96% (active)	95.5% (active)	12%	97% (active)	94.2% (active)	9%	95% (active)	94.9% (active)	5%	96% (active)	94.3% (active)	8%	95% (active)	95.5% (active)
COc1ccc(C=Nc2ccccc2O)cc1	26%	44%	59.1%	15%	22%	32.2%	11%	15%	39.5%	-2%	13%	-15.9%	81% (active)	74% (active)	76.6% (active)	38%	54%	67.4%
S=C(Nc1ccc2cn[nH]c2c1)Nc1ccc2cn[nH]c2c1	7%	46%	79.1% (active)	16%	0%	-12.9%	-5%	5%	30.9%	-25%	2%	-1.15%	7%	1%	40%	2%	17%	41.9%
CCCCC#CCOC(=O)c1cc([N+](=O)[O-])cc([N+](=O)[O-])c1	97% (active)	99% (active)	99.2% (active)	99% (active)	100% (active)	98.5% (active)	99% (active)	99% (active)	99.8% (active)	67%	99% (active)	99.3% (active)	96% (active)	100% (active)	99.3% (active)	98% (active)	99% (active)	98.8% (active)
O=C(O)c1c2c(cc3c1CC1(Cc4ccccc4C1=O)C3)CCC2 (configuration not stated)	7%	7%	81.2% (active)	21%	21%	89% (active)	20%	20%	84.8% (active)	-10%	-10%	84.2% (active)	16%	16%	84.2% (active)	24%	24%	77.9% (active)
